Compounds with a hit are over-represented: about 8% of the library has one in this group of screens.
FMDV antiviral: antivirals against foot and mouth disease virus; FMDV antiviral cell-based qHTS; Potency, µM (doses to about 57.9 µM), actives largely listed as inhibitors; 410,000 compounds, 1.2% hits; AID 1159524; calls by dose curve; tested in HEK293T cells; also: read-out not given here; nearly all actives have a fitted effect of over 45% in size
Marburg entry inh: blocks Marburg virus binding to or entry into cells | Potency, µM (doses to about 37.8 µM), actives largely listed as inhibitors | 300,000 compounds, 1.8% hits | Marburg virus pseudotyped entry inhibition, cell reporter | AID 540276; calls by dose curve; tested in HEK293 cells
HCV inh: blocks hepatitis C virus | Potency, µM (series often up to 41.8 µM), hits mostly inhibitors | 340,000 compounds, 3.4% hits | Huh7.5.1 HCVcc-Cre infection, luciferase reporter, 44 h; active = well fitted inhibition curve with a large enough effect; inconclusive = small, poorly fitted or top-dose-only effect, or another doubt; inactive = no such curve, though single readings can be large or run the other way
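1,000 cells/well; 4 h culture; + compound; + HCVcc-Cre (~0.5 moi); 44 h; luciferase substrate, RT 15 min; read 15 sec.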
SARS PLP yeast: inhibitors of SARS-CoV papain-like protease in yeast. S. cerevisiae expressing SARS-CoV PLpro, growth rescue. Potency, µM (series often up to 32.9 µM), hits mostly activators. 330,000 compounds, 0.19% hits. AID 485353; calls by dose curve; also: nearly all actives have a fitted effect of over 55% in size
HCMV antiviral: human cytomegalovirus inhibition; AID 1259415; HFF cells, HCMV-luciferase reporter, 72 h; hits give low values; 410,000 compounds, 4.5% hits; activity change, negative = inhibition, % at 57.5 µM; in the data active = activity change below about -60%; inconclusive = no clear call, values can overlap the other calls; inactive = above about -39%
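Luciferase read-out from HCMV-luciferase-infected HFFs (MOI 1 PFU/cell) 72 h post infection at 37C; compounds added after 16 h cell attachment; activity normalized between buffer-only basal and Salinomycin (10uM) inhibitor controls.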
LASV entry inh: Lassa virus entry inhibition; Lassa virus pseudotype entry inhibition, cell reporter; Potency, µM (titrated, usually from 37.9 µM), most hits filed as inhibitors; 300,000 compounds, 1.2% hits; calls by dose curve; tested in HEK293 cells; also: nearly all actives have a fitted effect of over 50% in size
Numbers stand for hits; – = inactive; ? = inconclusive; · = no result given; ! = a repeat was not active; [ ] = dose if it differs, or a comment.

SMILES	FMDV antiviral	Marburg entry inh	HCV inh	SARS PLP yeast	HCMV antiviral	LASV entry inh
CCOC(=O)c1c(C)n(C)c2ccc(OCCN(C)C)cc12	–	–	–	–	–	–
COc1ccc(CCNC(=O)C2(C)CCC(=O)N2CCC(C)C)cc1OC (stereo not given)	–	·	–	–	-100	·
O=C(Nc1ccccc1)N1CC(=O)N2[C@@H](CO)[C@H](c3ccc(Br)cc3)[C@@H]2C1	·	·	·	·	–	·
COc1ccccc1-c1oc2ccccc2c1C#CC(C)(C)O	–	·	10µM	–	–	·
Cc1ccc2c(c1)N(C(=O)N1CCC(C(=O)NCc3ccccc3C)CC1)CC(C)O2 (stereo not given)	?	·	·	·	–	–
CCCCCCCCOc1ccc(C(=O)O)cc1	–	·	6.3µM	–	–	·
Cc1cccc(NC(=O)Cn2cc(C(=O)c3ccccc3)c3ccccc32)c1C	?	?	·	·	-66.6	–
O=C(NNC1=Nc2ccccc2SC1)c1cccc([N+](=O)[O-])c1	–	?	–	–	-84	?
S=C(NCc1ccc(Cl)cc1)Nc1ccccc1	–	–	–	–	-66	–
COc1ccc(OC)c2c1sc(=NC(=O)C1CC1)n2C	–	·	14µM	–	–	·
Cc1ccc(C)c(OCC(=O)NCC2COc3ccccc3O2)c1 (stereo not given)	–	·	–	–	–	·
Cc1ccccc1-n1nnnc1-c1ccccc1	–	–	–	–	–	–
CN1CCN(c2ncncc2-c2cccnc2)CC1	–	·	·	·	·	·
N#C/C(=C/c1ccc([N+](=O)[O-])cc1)C(=O)Nc1ccccc1O	–	?	–	–	–	–
CCOC(=O)Cn1c(=O)oc2cc(S(=O)(=O)Nc3cc(OCC)ccc3OCC)ccc21	–	?	–	–	–	–
O=C(COc1cccnc1[N+](=O)[O-])NCCc1ccc(Cl)cc1Cl	–	–	–	–	-64.4	–
Cc1cccn2c(CNC3CCCc4ccccc43)c(C(=O)N3CCCCC3)nc12 (stereo not given)	–	10µM	–	–	–	?
Cc1ccc(NC(=O)c2cc(=O)c3ccccc3o2)cc1S(=O)(=O)N1CCOCC1	–	·	?	–	–	·
CC(C)(C)c1nn(-c2ccccc2)c2[nH]c(=O)c(CNCc3ccc4c(c3)OCO4)cc12	·	?	–	–	–	?
Cc1ccc(-n2ccn(CC(=O)c3ccc(F)cc3)c(=O)c2=O)cc1C	–	·	·	·	–	–
CCOc1ccc(CNc2ccc(N3CCN(Cc4ccccc4)CC3)cc2)cc1	–	–	10µM	–	–	?
CNC(=O)c1cccc(NC(=O)c2cc(-c3ccccc3)nc3c2cnn3C(C)C)c1	?	·	3.16µM	–	–	·
COc1ccc(-c2cn3nc(N4CCCC(C(=O)Nc5cccc(Cl)c5C)C4)sc3n2)cc1 (stereo not given)	–	·	·	·	–	–
Cc1noc(C)c1COC(=O)c1cc(C)n(-c2ccccc2)c1C	–	–	10µM	–	–	–
COc1cc(NC(=O)c2cccc(Cl)c2)c(OC)cc1NC(=O)CN1CCCCC1	–	?	35µM	–	?	–
SMILES	FMDV antiviral	Marburg entry inh	HCV inh	SARS PLP yeast	HCMV antiviral	LASV entry inh
O=C1/C(=C/c2ccncc2)CCC/C1=C\c1ccncc1	14.1µM	·	6.31µM	–	-100.4	·
COC(=O)C1=C(C)NC(C)=C(C(=O)OCCN(C)Cc2ccccc2)C1c1cccc([N+](=O)[O-])c1 (stereo not given)	?	16µM	–	–	–	7.3µM!
CCOC(=O)COc1ccc2c(c1)c(C(C)=O)c(C)n2-c1ccccc1	–	–	–	–	–	?
Cc1cc(C)c2nc(N(CCCN(C)C)C(=O)C3=COCCO3)sc2c1	–	20µM	32µM	–	–	?
O=C(c1ccc(S(=O)(=O)N2CCCC2)cc1)N(c1ccc(F)cc1)C1C=CS(=O)(=O)C1 (stereo not given)	–	–	–	–	-68.9	?
CCCS(=O)(=O)c1nnnn1-c1cccc(OC)c1	28µM	26µM	8.9µM	–	·	–
O=C(Cn1nc2c(cc1=O)CCCC2)NCc1ccccc1	–	·	·	·	–	–
CNCCC1Sc2ccccc2Oc2ccccc21 (stereo not given)	–	?	–	–	–	?
COc1ccc(Br)c2c1-c1nc(NC(=O)c3cccc(C)c3)sc1C2	–	–	·	·	–	–
c1ccc(CN2CCN(C3CCCSc4ccccc43)CC2)cc1 (stereo not given)	?	16µM	–	·	–	?
COc1ccc(N(CC(O)Cn2c(C)nc3ccccc32)S(=O)(=O)c2ccc(C)cc2)cc1 (stereo not given)	–	–	–	–	–	–
O=C(c1ccc(CSc2nc3ccncc3n2Cc2ccccc2)cc1)N1CCCCCC1	–	–	·	·	–	–
CCC(C(=O)OCC(=O)Nc1ccc(Cl)c(S(=O)(=O)N(C)C)c1)c1ccccc1 (stereo not given)	?	11µM	–	–	?	?
COc1cccc(NC(=O)Cn2c(=O)n(-c3ccccc3)c(=O)c3ccc(C(=O)NCc4ccc5c(c4)OCO5)cc32)c1	–	?	·	·	–	–
COCC1CN(CCc2ccc(F)cc2)S(=O)(=O)c2c(F)cccc2O1 (stereo not given)	·	·	·	·	–	·
O=C(O)c1ccc(-c2nc(-c3ccccc3)c(-c3cccs3)[nH]2)cc1	–	–	–	–	–	–
CCN1C(=O)c2ccccc2Sc2ccc(NC(=O)Nc3ccc(Br)c(C)c3)cc21	?	·	·	·	-101.6	?
COc1ccc(S(=O)(=O)Nc2cc3c4c(oc3c3ccccc23)CC(C)(C)CC4=O)cc1	–	14.6µM	?	–	–	?
Cc1ccc(NC(=O)Cn2cc(C(=O)c3cccs3)c3ccccc32)cc1C	–	11.2µM	·	·	?	?
COc1ccc(Nc2ncnc3c2cnn3-c2ccc(C)cc2)cc1Cl	–	·	·	·	?	–
Cc1ccc2cc3cc(C(=O)N4CCN(c5ccccc5)CC4)oc3nc2c1	–	·	·	·	–	–
CN(C)/C=N/c1nc(Sc2ccc(C(F)(F)F)cc2[N+](=O)[O-])n[nH]1	–	–	–	–	–	–
CN(C)c1ccc(/C=C/C=C/c2sc3ccccc3[n+]2C)cc1	40µM	?	?	–	-95	?
Cc1cccc(-c2nc(CCNC(=O)c3ccccc3Br)cs2)c1	–	·	·	·	–	–
CCCCNS(=O)(=O)c1ccc2nc(SCC(=O)Nc3ccccc3Cl)[nH]c2c1	–	?	13µM	–	-82	?
SMILES	FMDV antiviral	Marburg entry inh	HCV inh	SARS PLP yeast	HCMV antiviral	LASV entry inh
CC(C)C1N(S(=O)(=O)c2ccccc2)CCN1S(=O)(=O)c1ccccc1	–	–	–	?	-107	–
O=C(Cn1c(SCCOc2ccccc2Cl)nc2ccccc21)N1CCCCC1	–	?	·	·	–	–
CC(=O)N1c2ccc(S(=O)(=O)N3CCOCC3)cc2CC1C (stereo not given)	–	–	–	–	–	–
O=C(CSc1cn(CC(=O)N2CCCC2)c2ccccc12)Nc1cc(C(F)(F)F)ccc1Cl	–	·	·	·	–	–
O=C(Nc1ccc(Cl)cn1)C1CCCN(c2ncnc3c2nc2n3CCCCC2)C1 (stereo not given)	–	·	?	–	–	·
COc1cccc(-c2ccc3ncnc(NCc4cccc(C)c4)c3c2)c1	–	·	·	?	-85.6	·

Screening results deposited in PubChem by National Center for Advancing Translational Sciences (NCATS).
